PubChem BioAssay AID1159580 (chemical genetic matrix, 2015)
Several values for one entry are separate records, joined by “and”; a condition that tells them apart may be missing. Identical values can stand only once. Among all 5,500 compounds or so, about 2,000 (36%) were called active. Another 18% or so got no clear call; they are omitted. Cut-off read from the data, not from the text of the source: active = normalized growth mostly below about 0.91 (no sharp cut-off); inconclusive = no clear call, values can overlap the other calls; inactive = mostly above about 0.92. This is one part of the list.

Assay: chemical genetic growth profiling, strain panel (AID 1159580);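 note: tested at 20 µM; growth read once vehicle control cultures reached saturation at 30 °C; 1 = growth at the plate median or of vehicle wells; lower values mean less growth of the strain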
Details: growth OD
[1] = S. cerevisiae deletion strains, locus YMR307W, strain GAS1, stronger effect = lower value
[2] = S. cerevisiae deletion strains, locus YNL322C, strain KRE1, stronger effect = lower value

Measured: normalized growth

N[C@@H](C(=O)N[C@@H]1C(=O)N2C(C(=O)O)=C(Cl)CS[C@H]12)c1ccccc1
inactive: S. cerevisiae deletion strains, locus YAL013W, strain DEP1, stronger effect = lower value 1.01 | S. cerevisiae deletion strains, locus YBR021W, strain FUR4, stronger effect = lower value 1 | S. cerevisiae deletion strains, locus YBR229C, strain ROT2, stronger effect = lower value 1.02 | S. cerevisiae deletion strains, locus YCL029C, strain bik1, stronger effect = lower value 1.03 | S. cerevisiae deletion strains, locus YDL035C, strain GPR1, stronger effect = lower value 1.01 | S. cerevisiae deletion strains, locus YDL074C, strain BRE1, stronger effect = lower value 1.02 | S. cerevisiae deletion strains, locus YDL101C, strain DUN1, stronger effect = lower value 1.01 | S. cerevisiae deletion strains, locus YDL134C, strain PPH21, stronger effect = lower value 1.01 | S. cerevisiae deletion strains, locus YDL185W, strain tfp1, stronger effect = lower value 1.02 | S. cerevisiae deletion strains, locus YDL192W, strain arf1, stronger effect = lower value 1.02 | S. cerevisiae deletion strains, locus YDR101C, strain arx1, stronger effect = lower value 1.01 | S. cerevisiae deletion strains, locus YDR150W, strain NUM1, stronger effect = lower value 1.01 | S. cerevisiae deletion strains, locus YDR162C, strain NBP2, stronger effect = lower value 1.02 | S. cerevisiae deletion strains, locus YDR318W, strain mcm21, stronger effect = lower value 1.02 | S. cerevisiae deletion strains, locus YDR388W, stronger effect = lower value 1.02 | S. cerevisiae deletion strains, locus YDR502C, strain sam2, stronger effect = lower value 1.02 | S. cerevisiae deletion strains, locus YEL061C, strain CIN8, stronger effect = lower value 1.01 | S. cerevisiae deletion strains, locus YER110C, stronger effect = lower value 1.03 | S. cerevisiae deletion strains, locus YER155C, strain BEM2, stronger effect = lower value 1 | S. cerevisiae deletion strains, locus YER167W, strain BCK2, stronger effect = lower value 1.01 | S. cerevisiae deletion strains, locus YGL078C, strain dbp3, stronger effect = lower value 1.02 | S. cerevisiae deletion strains, locus YGL086W, strain mad1, stronger effect = lower value 1.01 | S. cerevisiae deletion strains, locus YGL248W, strain PDE1, stronger effect = lower value 1.02 | S. cerevisiae deletion strains, locus YGR078C, strain PAC10, stronger effect = lower value 1.01 | S. cerevisiae deletion strains, locus YGR135W, strain pre9, stronger effect = lower value 1.01 | S. cerevisiae deletion strains, locus YGR229C, strain SMI1, stronger effect = lower value 1.01 | S. cerevisiae deletion strains, locus YGR252W, strain gcn5, stronger effect = lower value 1.04 | S. cerevisiae deletion strains, locus YHR030C, strain SLT2, stronger effect = lower value 1.01 and 0.982 | S. cerevisiae deletion strains, locus YHR079C, strain IRE1 (second series), stronger effect = lower value 1.02 | S. cerevisiae deletion strains, locus YHR079C, strain IRE1, stronger effect = lower value 0.976 | S. cerevisiae deletion strains, locus YHR094C, strain hxt1, stronger effect = lower value 1.02 | S. cerevisiae deletion strains, locus YHR129C, strain ARP1, stronger effect = lower value 1.01 | S. cerevisiae deletion strains, locus YHR200W, strain rpn10, stronger effect = lower value 1.03 | S. cerevisiae deletion strains, locus YIL066C, strain RNR3, stronger effect = lower value 1.03 | S. cerevisiae deletion strains, locus YIL073C, strain SPO22, stronger effect = lower value 1.08 | S. cerevisiae deletion strains, locus YIL125W, strain kgd1, stronger effect = lower value 1.02 | S. cerevisiae deletion strains, locus YIR030C, strain dcg1, stronger effect = lower value 1.03 | S. cerevisiae deletion strains, locus YJL095W, strain BCK1, stronger effect = lower value 1.01 and 0.976 | S. cerevisiae deletion strains, locus YJL134W, strain LCB3, stronger effect = lower value 1.01 | S. cerevisiae deletion strains, locus YJL168C, strain set2, stronger effect = lower value 1.02 | S. cerevisiae deletion strains, locus YJL187C, strain SWE1 (second series), stronger effect = lower value 1.02 | S. cerevisiae deletion strains, locus YJR043C, strain POL32, stronger effect = lower value 1.01 | S. cerevisiae deletion strains, locus YJR066W, strain TOR1, stronger effect = lower value 0.928 | S. cerevisiae deletion strains, locus YJR075W, strain HOC1, stronger effect = lower value 0.999 | S. cerevisiae deletion strains, locus YKL009W, strain mrt4, stronger effect = lower value 1.02 | S. cerevisiae deletion strains, locus YKL068W, stronger effect = lower value 1.03 | S. cerevisiae deletion strains, locus YKL085W, strain MDH1 (second series), stronger effect = lower value 1.02 | S. cerevisiae deletion strains, locus YKL085W, strain MDH1, stronger effect = lower value 1.02 | S. cerevisiae deletion strains, locus YKL190W, strain CNB1, stronger effect = lower value 1.01 | S. cerevisiae deletion strains, locus YKR001C, strain vps1, stronger effect = lower value 1.02 | S. cerevisiae deletion strains, locus YLR039C, strain RIC1, stronger effect = lower value 1.05 | S. cerevisiae deletion strains, locus YLR058C, strain SHM2, stronger effect = lower value 1.01 | S. cerevisiae deletion strains, locus YLR102C, strain apc9, stronger effect = lower value 1.03 | S. cerevisiae deletion strains, locus YLR113W, strain HOG1, stronger effect = lower value 1 | S. cerevisiae deletion strains, locus YLR262C, strain YPT6, stronger effect = lower value 1.04 | S. cerevisiae deletion strains, locus YLR268W, strain sec22, stronger effect = lower value 1.02 | S. cerevisiae deletion strains, locus YLR330W, strain CHS5, stronger effect = lower value 1.01 | S. cerevisiae deletion strains, locus YLR342W, strain FKS1 (second series), stronger effect = lower value 0.986 | S. cerevisiae deletion strains, locus YLR371W, strain rom2, stronger effect = lower value 1.01 | S. cerevisiae deletion strains, locus YLR418C, strain cdc73, stronger effect = lower value 1.03 | S. cerevisiae deletion strains, locus YML016C, strain PPZ1, stronger effect = lower value 1.01 | S. cerevisiae deletion strains, locus YML032C, strain rad52, stronger effect = lower value 1.02 | S. cerevisiae deletion strains, locus YML124C, strain tub3, stronger effect = lower value 1.02 | S. cerevisiae deletion strains, locus YMR078C, strain ctf18, stronger effect = lower value 1.04 | S. cerevisiae deletion strains, locus YMR223W, strain ubp8, stronger effect = lower value 1.02 | S. cerevisiae deletion strains, locus YMR263W, strain SAP30, stronger effect = lower value 1.01 | [1] 1.05 | S. cerevisiae deletion strains, locus YNL067W, strain RPL9B, stronger effect = lower value 1.01 | S. cerevisiae deletion strains, locus YNL128W, strain TEP1, stronger effect = lower value 0.998 | S. cerevisiae deletion strains, locus YNL153C, strain GIM3, stronger effect = lower value 1.01 | S. cerevisiae deletion strains, locus YNL183C, strain NPR1, stronger effect = lower value 0.932 | S. cerevisiae deletion strains, locus YNL233W, strain BNI4, stronger effect = lower value 1.01 | S. cerevisiae deletion strains, locus YNL250W, strain rad50, stronger effect = lower value 1.01 | S. cerevisiae deletion strains, locus YNL271C, strain bni1, stronger effect = lower value 1.02 | S. cerevisiae deletion strains, locus YNL298W, strain CLA4, stronger effect = lower value 1.03 | S. cerevisiae deletion strains, locus YNL307C, strain MCK1, stronger effect = lower value 1.02 | [2] 1.01 | S. cerevisiae deletion strains, locus YNR052C, strain pop2, stronger effect = lower value 1.02 | S. cerevisiae deletion strains, locus YOL006C, strain TOP1, stronger effect = lower value 1.02 | S. cerevisiae deletion strains, locus YOL012C, strain htz1 1.44 | S. cerevisiae deletion strains, locus YOL147C, strain pex11, stronger effect = lower value 1.02 | S. cerevisiae deletion strains, locus YOR061W, strain CKA2, stronger effect = lower value 1 | S. cerevisiae deletion strains, locus YOR069W, strain VPS5, stronger effect = lower value 0.999 | S. cerevisiae deletion strains, locus YOR136W, strain idh2, stronger effect = lower value 1.02 | S. cerevisiae deletion strains, locus YOR144C, strain elg1, stronger effect = lower value 1.02 | S. cerevisiae deletion strains, locus YOR184W, strain ser1, stronger effect = lower value 1.02 | S. cerevisiae deletion strains, locus YOR231W, strain MKK1, stronger effect = lower value 0.987 | S. cerevisiae deletion strains, locus YOR316C, strain cot1, stronger effect = lower value 1.02 | S. cerevisiae deletion strains, locus YPL055C, strain LGE1, stronger effect = lower value 1 | S. cerevisiae deletion strains, locus YPL256C, strain CLN2, stronger effect = lower value 0.971 | S. cerevisiae deletion strains, locus YPR119W, strain clb2, stronger effect = lower value 1.03 | S. cerevisiae deletion strains, locus YPR141C, strain kar3, stronger effect = lower value 1.03 | S. cerevisiae deletion strains, locus YPR163C, strain tif3, stronger effect = lower value 1.02 | S. cerevisiae deletion strains, locus YPR167C, strain met16, stronger effect = lower value 1.02 | S. cerevisiae deletion strains, strain wtn01, stronger effect = lower value 1.02 | S. cerevisiae strains, strain wild type, stronger effect = lower value 1.01
active: S. cerevisiae deletion strains, locus YPL241C, strain CIN2, stronger effect = lower value 1.09 [resistant]

NC(C(=O)N[C@@H]1C(=O)N2C(C(=O)O)=C(Cl)CS[C@H]12)c1ccccc1 (stereo partly specified)
inactive: S. cerevisiae deletion strains, locus YAL040C, strain CLN3, stronger effect = lower value 0.986 | S. cerevisiae deletion strains, locus YDR363W, strain ESC2, stronger effect = lower value 1.03 | S. cerevisiae deletion strains, locus YER002W, strain NOP16, stronger effect = lower value 1 | [1] 0.998 | S. cerevisiae deletion strains, locus YNL175C, strain NOP13, stronger effect = lower value 1.01 | S. cerevisiae deletion strains, locus YNL197C, strain WHI3, stronger effect = lower value 0.99 | S. cerevisiae deletion strains, locus YNL224C, strain SQS1, stronger effect = lower value 1.01 | [2] 1 | S. cerevisiae deletion strains, locus YOR083W, strain WHI5 (second series), stronger effect = lower value 0.992
